Measurements as given in the supplement of paper PMC9433436.
± gives the standard deviation of the averaged measurements. In all, about 4,100 sequences were measured (“relative kcat/Km (krel) vs genomic leader AAAGAU”: median about 1.7, highest 2% from about 6.5 on). This excerpt belongs to a sample that is enriched for the highest values.

Target: T1, E. coli RNase P holoenzyme (M1 P RNA + rnpA protein) (UniProt P0A7Y8)
T1 sequence: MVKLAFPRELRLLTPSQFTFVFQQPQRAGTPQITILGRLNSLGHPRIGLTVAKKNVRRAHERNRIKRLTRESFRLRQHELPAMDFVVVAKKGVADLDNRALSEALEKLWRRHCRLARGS
Experiment: relative kcat/Km (krel) vs genomic leader AAAGAU (relative (reference leader = 1)); higher = faster RNase P cleavage
Procedure: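 HTS-Kin: a pool of ptRNA-Met (21C construct) with all 4096 combinations of 5' leader nucleotides N(-6) to N(-1) was processed in vitro by E. coli RNase P (P RNA + rnpA/C5 protein) under multiple-turnover conditions at 37 C, pH 8, 17.5 mM MgCl2. Residual substrate was Illumina-sequenced at several fractions reacted, and relative kcat/Km (krel) was computed by internal competition kinetics, calibrated to the genomic leader (AAAGAU = 1). The listed hexamer is the varied N(-6)..N(-1) leader (DNA letters), and it sits between a fixed 5' stem-loop flank (GCAUGCACGAAAGUGCGUGCUAUGAA) and the mature tRNA-Met starting GGCUACGUAGCUCAGUUGG. Two technical replicates are averaged.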

[1] = fraction of substrate reacted: ~9-10% (9.79% repeat 1, 9.1% repeat 2)
[2] = fraction of substrate reacted: ~13-16% (15.68% repeat 1, 13.17% repeat 2)
[3] = fraction of substrate reacted: ~26-29% (28.66% repeat 1, 26.4% repeat 2)

Sequence	relative kcat/Km [1]	relative kcat/Km [2]	relative kcat/Km [3]
GTCTTA	4.14 ± 1.1	5.78 ± 0.74	7.65 ± 2.9
GGCGAA	2.38 ± 1.1	2.86 ± 0.39	3.85 ± 1.4
CGTCAT	2.843 ± 0.013	4.98 ± 1.9	6.96 ± 3.1
GCGGAG	–	–	0.583 ± 0.36
CTTCCC	1.37 ± 0.18	1.5 ± 1.2	1.93 ± 0.53
ATCCCC	2.42 ± 0.41	3.13 ± 0.35	4.59 ± 2.2
GTGCAA	1.89 ± 1.4	1.25 ± 0.53	1.32 ± 0.22
ACCGAA	3.81 ± 1.6	4.31 ± 1	6.81 ± 3
TTCTGT	–	–	2.43 ± 1.9
GCCTTA	2.94 ± 1.2	3.35 ± 0.54	5.21 ± 1.5
GACGTA	2.41 ± 1.4	2.86 ± 0.42	3.54 ± 1.3
TATAAT	3.05 ± 0.91	3.72 ± 0.38	5.41 ± 2.8
AATCAT	3.17 ± 2	2.88 ± 0.24	4.38 ± 1.7
CTCGCG	2.22 ± 1.4	1.19 ± 1.2	3.19 ± 1
TAAGGT	–	–	3.06 ± 1.8
ATGCCG	–	–	0.567 ± 0.043
CTTGGA	1.23 ± 1.1	1.2 ± 0.45	1.15 ± 0.8
TAATAT	3.78 ± 1.4	5.05 ± 0.28	7.45 ± 3.4
TGCTTC	2.79 ± 0.96	2.83 ± 0.76	3.73 ± 1.2
ACGCGA	2.19 ± 0.79	1.29 ± 0.1	2.07 ± 0.28
GTATAT	3.56 ± 1.5	4.99 ± 0.35	7.89 ± 3.5
CGTCGC	2.49 ± 0.74	3.77 ± 0.95	4.81 ± 1.1
CACGAA	4.26 ± 1.8	6 ± 1.6	7.87 ± 2.6
TACGTA	2.14 ± 0.53	2.47 ± 0.38	3.67 ± 1.2
GCGAAA	2.4 ± 0.62	1.36 ± 0.072	2.16 ± 0.076

Sequence	relative kcat/Km [1]	relative kcat/Km [2]	relative kcat/Km [3]
CACCGC	2.34 ± 0.56	3.87 ± 1.6	5.89 ± 2.7
CACATT	3.5 ± 1.3	4.74 ± 0.66	6.23 ± 2.3
TTTCAA	2.81 ± 1.9	2.95 ± 0.37	4.9 ± 2.3
TTCCTC	4.47 ± 1.9	5.25 ± 0.81	6.88 ± 2.5
CCCCAA	3.03 ± 1.2	3.57 ± 0.21	4.97 ± 1.6
CTTCAT	4.07 ± 1.5	4.78 ± 0.63	6.67 ± 2.6
AAGTAA	2.99 ± 1.7	3.36 ± 0.17	4.47 ± 1.6
TTCAAA	4.87 ± 2.9	6.52 ± 1.5	9.38 ± 3.5
CTCTAC	4.76 ± 1.6	6.63 ± 1.3	8.97 ± 3.6
GTCATC	4.03 ± 1.8	5.36 ± 1.2	8.03 ± 3.5
GCGAGA	1.04 ± 0.47	–	1.63 ± 0.017
ATCCAG	1.67 ± 0.93	1.77 ± 0.18	3.83 ± 0.61
GACGCA	3.33 ± 1.3	3.62 ± 0.97	5.24 ± 1.8
TACCTT	2.52 ± 0.33	3.78 ± 0.62	5.64 ± 2.6
TTTCAG	2.51 ± 2.3	1.83 ± 0.22	3.23 ± 0.79
ACTTAC	3.88 ± 2.3	4.09 ± 0.096	5.29 ± 1.6
GGCTAA	2.12 ± 0.85	2.32 ± 0.78	3.19 ± 0.8
GCATGA	1.91 ± 0.28	1.07 ± 0.63	2.21 ± 0.69
GCCAAT	3.15 ± 0.068	2.75 ± 1.7	4.52 ± 2.3
TACGAA	2.87 ± 0.059	5.68 ± 1	8.44 ± 3.8
GCCATT	1.91 ± 0.79	2.36 ± 0.9	4.74 ± 1.7
CGAAGA	1.79 ± 0.84	2.39 ± 1	3.52 ± 0.96
CCACTT	1.71 ± 0.26	0.873 ± 0.61	1.91 ± 0.31
AGCTTT	2.79 ± 1.2	2.71 ± 0.49	4.09 ± 1.6
GACGAC	3.35 ± 0.49	5.87 ± 1.6	7.89 ± 2.8

Sequence	relative kcat/Km [1]	relative kcat/Km [2]	relative kcat/Km [3]
TCTCGA	3.05 ± 0.36	3.16 ± 0.42	4.89 ± 2
AGAAAC	3.18 ± 0.43	2.7 ± 0.75	3.84 ± 1.5
GATAAA	1.84 ± 0.48	2.34 ± 0.5	3.8 ± 1.4
CTAGAC	1.95 ± 0.33	3.27 ± 0.96	4.19 ± 2.1
GGTCAA	0.981 ± 0.11	1.45 ± 0.14	1.83 ± 1.1
GGCGAT	1.24 ± 0.38	1.52 ± 0.5	2.32 ± 0.83
CTTAAC	2.53 ± 1.3	2.52 ± 0.82	3.93 ± 1.3
CAACAG	–	–	1 ± 0.52
TAGTAA	3.7 ± 0.66	4.78 ± 0.65	6.72 ± 3
CTTTAG	2.44 ± 1.3	2.14 ± 0.24	3.51 ± 0.57
CGTTAA	3.62 ± 0.3	5.04 ± 1.6	7.04 ± 2.8
AGTCGG	–	0.482 ± 0.36	1.03 ± 0.14
CTGGCG	0.881 ± 0.58	–	0.461 ± 0.2
TTCAAG	2.98 ± 2.4	3.38 ± 0.47	5.77 ± 2
GTGTAA	1.31 ± 0.75	2.41 ± 1.1	2.94 ± 1.5
ATCCTT	3.24 ± 1.5	4.36 ± 0.24	5.37 ± 2.3
TTATGC	3.22 ± 0.63	4.29 ± 0.74	6.16 ± 2.8
CAAACG	–	0.172 ± 0.13	0.797 ± 0.69
TTCGCT	2.88 ± 1.4	3.06 ± 0.21	4.56 ± 1.4
AGTTAA	3.63 ± 1.5	5.9 ± 0.68	7.15 ± 2.6
TGCTGC	1.63 ± 0.12	1.51 ± 1.2	2.71 ± 1
CTACTC	2.13 ± 1.3	1.61 ± 0.43	2.14 ± 0.28
TCCCGT	–	–	1.86 ± 0.041
CATCGT	–	–	1.54 ± 1.2
GGGTTC	0.445 ± 0.035	0.916 ± 0.37	0.82 ± 0.16

Sequence	relative kcat/Km [1]	relative kcat/Km [2]	relative kcat/Km [3]
AAGTAC	3.18 ± 1.6	3.53 ± 0.57	4.86 ± 1.7
ATCTCC	3.67 ± 0.85	4.83 ± 1.4	6.39 ± 2.9
TACAGA	4.52 ± 2	5.66 ± 0.35	8.3 ± 3
GTCCTC	3.46 ± 0.61	4.33 ± 0.75	6.46 ± 3
AGTATT	2.4 ± 0.68	3.14 ± 0.3	4.91 ± 2.2
ACTGTC	1.77 ± 1.3	0.935 ± 0.31	1.12 ± 0.25
TTCCTG	–	–	1.68 ± 1.1
TACATG	0.765 ± 0.67	1.44 ± 0.13	3.16 ± 1.2
AAGGGA	–	–	1.11 ± 0.65
GCCTAT	2.77 ± 0.47	3.91 ± 0.98	6.22 ± 2.8
TTGTCG	–	–	1.07 ± 0.3
GGCGCC	2.72 ± 2.1	2.21 ± 0.42	3.06 ± 0.78
TACGCA	2.71 ± 1.7	4.27 ± 0.58	6.64 ± 3.4
CGCTAG	2.34 ± 1.3	2.43 ± 1	3.4 ± 0.31
GGCGCG	–	0.4496 ± 0.0012	1.37 ± 0.14
GTCTTC	4.4 ± 1.6	5.61 ± 1.7	8.18 ± 3.4
GTTATG	–	1.56 ± 0.24	3.32 ± 0.7
ACAGTG	–	–	0.981 ± 0.72
GGCATT	1.85 ± 0.77	2.15 ± 0.27	3.37 ± 1.4
CGTCAG	0.776 ± 0.25	1.34 ± 0.28	3.11 ± 0.5
GACAGA	3.09 ± 0.71	4.59 ± 1.2	6.53 ± 2.4
CCCTGC	2.87 ± 1.4	3.39 ± 0.2	5.06 ± 1.6
ACCAAA	2.83 ± 2.3	3.55 ± 0.63	4.37 ± 0.92
TTTTGT	–	–	2.01 ± 1.6
CCGTGC	1.254 ± 0.0079	0.908 ± 0.54	1.84 ± 0.71
